# Screens from PubChem.
# Only some compounds are listed: those with a hit (about 18% of all), similar ones and a draw of the others.
# DT40 TDP1 CPT: qHTS for Inhibitors of human tyrosyl-DNA phosphodiesterase 1 (TDP1): qHTS in cells in presence of CPT | 420,000 tested, 12% active | Potency, µM (series often up to 46.2 µM), actives largely listed as inhibitors | chicken DT40 Tdp1-/-;hTDP1 cells + 20 nM CPT, ATP luminescence, 48 h; also: nearly all actives have a fitted effect of over 55% in size
#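 Cell growth measured by CellTiter-Glo luminescence after a minimum 48 h, 37 C compound exposure with 20 nM CPT in Tdp1-knockout DT40 cells stably expressing hTDP1, seeded 400/well; qHTS titration format.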
# HepG2 tox: qHTS for Inhibitors of TGF-b: Cytotox Counterscreen; HepG2 CAGA-GFP viability, ATP luminescence, 18 h; 410,000 tested, 0.76% active; Potency, µM (doses to about 46.1 µM), hits mostly cytotoxic
#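 HepG2 CAGA-GFP cells (1000/well, DMEM with 1% FBS) received compound, then TGF-beta at 500 pg/mL final, and were incubated 18 hours at 37 degrees C. Viability was read by CellTiter-Glo luminescence. Media-only wells were set as complete cell-killing and DMSO as no toxicity.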
# TGFb inhibitor: qHTS for Inhibitors of TGF-b. AID 588855, 2011. 410,000 tested, 1.2% active. Potency, µM (top dose mostly 46.1 µM), usual class: inhibitors. HepG2 CAGA-GFP TGF-b/SMAD3 reporter, GFP fluorescence, 18 h; TGF-beta stimulated, 500 pg/mL final; also: nearly all actives have a fitted effect of over 65% in size
#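 Inhibition was scored as loss of TGF-beta-induced (500 pg/mL final, 18 hours, 37 degrees C) GFP in HEPG2 cells carrying a CAGA-GFP reporter, in DMEM with 1% FBS. Well GFP was summed per cell; Activity was normalised to unstimulated and stimulated DMSO wells, then concentration-response fitting.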
# TDP1 block: qHTS Assay for Inhibitors of Tyrosyl-DNA Phosphodiesterase (TDP1); recombinant TDP1, AlphaScreen DNA substrate cleavage; Tyrosyl-DNA phosphodiesterase 1 (Homo sapiens), Q9NUW8; 350,000 tested, 0.28% active; AID 485290, 2010; Potency, µM (top dose mostly 130 µM), actives largely listed as inhibitors; also: nearly all actives have a fitted effect of over 40% in size
# Target sequence (Q9NUW8 whole entry, looked up): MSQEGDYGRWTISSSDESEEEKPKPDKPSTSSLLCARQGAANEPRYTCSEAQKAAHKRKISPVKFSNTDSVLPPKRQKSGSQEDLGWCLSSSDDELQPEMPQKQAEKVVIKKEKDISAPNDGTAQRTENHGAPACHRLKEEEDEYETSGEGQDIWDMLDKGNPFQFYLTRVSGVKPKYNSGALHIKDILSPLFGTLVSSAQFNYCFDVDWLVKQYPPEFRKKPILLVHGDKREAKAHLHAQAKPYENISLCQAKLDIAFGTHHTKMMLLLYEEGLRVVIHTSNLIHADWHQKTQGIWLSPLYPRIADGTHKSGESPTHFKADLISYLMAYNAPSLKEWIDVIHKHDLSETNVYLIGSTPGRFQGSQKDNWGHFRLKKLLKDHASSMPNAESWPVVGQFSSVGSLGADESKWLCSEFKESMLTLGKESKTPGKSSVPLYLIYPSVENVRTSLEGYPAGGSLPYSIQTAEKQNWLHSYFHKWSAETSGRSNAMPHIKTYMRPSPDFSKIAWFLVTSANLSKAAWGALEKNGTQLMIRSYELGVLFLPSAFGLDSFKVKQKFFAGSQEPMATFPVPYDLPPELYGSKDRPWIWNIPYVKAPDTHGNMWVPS
#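 Tdp1 1 nM final; 15 min RT w/ cpd; substrate 15 nM, 5 min; beads 10 ug/ml, 10 min; AlphaScreen read. Neg ctrl: no enzyme.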
# TDP1 cell noCPT: qHTS for Inhibitors of human tyrosyl-DNA phosphodiesterase 1 (TDP1): qHTS in cells in absence of CPT | DT40 Tdp1-/- hTDP1 cells, no CPT, ATP luminescence, 48 h | Potency, µM (titrated, usually from 46.2 µM), actives largely listed as inhibitors | 420,000 tested, 15% active; also: nearly all actives have a fitted effect of over 55% in size
#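 Chicken DT40 Tdp1-/- cells complemented with human TDP1, screened without camptothecin (DMSO vehicle only), 400 cells/well. Compounds pin-transferred, cells incubated at 37 °C for at least 48 hr. Growth read as ATP-dependent luminescence (CellTiter-Glo, 30 min at RT).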
# IL1B secr inh: qHTS for Inhibitors of Inflammasome Signaling: IL-1-beta AlphaLISA Primary Screen. 360,000 tested, 4.7% active. AID 743279, 2014. THP-1 LPS/ATP IL-1B secretion, AlphaLISA, 16 h; hits give low values. activity change, % at 57.5 µM; in the data active = activity change below about -50%; inconclusive = mostly about -30% to -49%
#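 Secreted IL-1B measured by AlphaLISA bead assay after 16 h compound exposure of THP-1 cells; compounds (final up to 57.5 uM) added 1 h before LPS (250 ng/mL) and ATP (1.25 mM) stimulation; lower signal means less secretion.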
# A number is an active result; . = inactive; ? = inconclusive; / = no result given; [ ] = dose if it differs, or a comment. Unless noted, calls follow the shape of the dose curve; as a rule, active = well fitted curve in the direction sought with a large enough effect; inconclusive = small, poorly fitted or top-dose-only effect, or another doubt; inactive = no such curve, though single readings can be large; an effect the other way counts as inactive or inconclusive.
SMILES,DT40 TDP1 CPT,HepG2 tox,TGFb inhibitor,TDP1 block,TDP1 cell noCPT,IL1B secr inh
CCCOc1cccc(-c2cc(C(=O)NN)c3ccccc3n2)c1,9.2µM,.,.,.,10µM,.
Cc1ccccc1NS(=O)(=O)c1ccc(C(=O)NCC(c2ccco2)N2CCCCC2)cc1 (stereo not drawn),?,.,.,/,23µM,.
OC[C@H]1O[C@@H](c2nc(-c3cccc4ccccc34)no2)[C@H](O)[C@@H]1O,?,.,.,/,15µM,-68
Cc1ncc2c(c1CNC(=O)c1cncs1)CCN(C(=O)c1ccc(C(C)(C)C)cc1)C2,.[9.04 µM],/,/,/,?,/
COc1cc(CNCCc2ccc(S(N)(=O)=O)cc2)ccc1OCc1ccc(Cl)cc1,23µM,.,?,.,?,-78
CCCCOc1ccc(CNC(=O)Cc2ccc(NC(=O)N3CCCCc4ccccc43)cc2)cc1,15µM,.,?,.,16µM,/
O=C(ONC(=O)C1C2C=CC(C2)C1C(=O)NOC(=O)c1ccccc1)c1ccccc1 (stereo not drawn),3.3µM,.,.,/,2.9µM,.
CN1CCN(CCCOc2ccc(-c3ccccc3)cc2)CC1,?,.,?,/,16µM,-82
O=c1oc2ccccc2cc1O,.,/,/,.,.,/
COc1cc(OC)cc(C(=O)NC(C(=O)NNC(=O)c2ccc(C)cc2)C(C)C)c1 (stereo not drawn),.,.,.,.,.,?
O=C(c1ccc(-c2ccccc2)c(F)c1)C1CCCN(CCCn2cccn2)C1 (stereo not drawn),16.4µM,.,?,/,?,?
CCOC(=O)c1c(C)n(C)c2cc(-c3ccc(C)cc3)c(O)cc12,.,.,.,.,.,.
CC(=O)c1c(C)[nH]c(C(=O)COC(=O)COc2ccccc2F)c1C,.,.,.,.,.,.
CC(C)(C)OC(=O)C[C@@H]1C/C=C\C[C@@H](CC(=O)NCCO)C(=O)NC[C@@H](c2ccccc2)OC1=O,.,.,.,.,.,.
COCCn1c(SCC(=O)N(C)c2ccccc2)nc2c([nH]c3ccccc32)c1=O,.,.,.,.,.,.
CCOC(=O)N1CCN(Cc2nc3cc(NC(=O)CC(C)C)ccc3n2C(C)C)CC1,0.82µM,.,/,.,0.731µM,/
C[C@H](CO)N1C[C@H](C)[C@H](CN(C)C(=O)c2ccccc2F)Oc2ncc(Br)cc2C1=O,.,.,.,/,.,.
O=C(Nc1ccc(Br)cc1)c1cccc(N2C(=O)C3C4C=CC(C4)C3C2=O)c1 (stereo not drawn),23µM,.,?,.,?,.
CC(C)CCOc1ccc(C2(C)NC(=O)NC2=O)cc1 (stereo not drawn),.,.,.,/,.,.
CC1=C(C(=O)N2CCCCCC2)CC(CC(=O)NCC2CCCCC2)C(=O)N1Cc1ccccc1 (stereo not drawn),?,.,.,/,?,.
CC(C)(C)OC(=O)C[C@@H]1C/C=C\C[C@@H](CC(=O)NCCO)C(=O)N[C@H](C(C)(C)C)COC1=O,.,.,.,.,.,.
O=C(N(c1ccccc1)c1ccccc1)N(c1ccccc1)c1ccccc1,?,.,15.8µM,.,20.6µM,.
C=C(C)Cn1c(SCC(=O)c2ccc(OC)cc2)nc2sc3c(c2c1=O)CCCC3,10.3µM,.,.,/,11.6µM,/
O=C1C=CC(=O)N1c1cccc2cccnc12,16µM,.,.,/,?,.
O=c1c2sc3ccccc3c2n(Cc2cccc(F)c2)c(=O)n1CCc1ccccc1,?,.,.,.,?,/
SMILES,DT40 TDP1 CPT,HepG2 tox,TGFb inhibitor,TDP1 block,TDP1 cell noCPT,IL1B secr inh
CCN(CC)S(=O)(=O)c1cccc(-c2nnc(SCCOc3ccccc3C)o2)c1,?,.,.,.,?,.
CCOc1ccc(NC(=O)C2CCN(S(=O)(=O)c3c(C)noc3/C=C/c3c(C)cc(C)cc3C)CC2)cc1,9.2µM,.,.,.,6.5µM,/
Cc1ccc(NC(=Nc2ccc(Br)cc2)N2CCOCC2)cc1C,?,.,?,.,21µM,-66
Nc1c(NC/C=C\COc2cc(CN3CCCCC3)ccn2)c(=O)c1=O,.,/,/,/,.,/
CCSC(N)=Nc1ccc(C(F)(F)F)cc1,.,/,/,.,?,/
O=C(NCCc1ccccc1)c1ccc2c(c1)S(=O)(=O)c1cc(Cl)ccc1C2=O,21µM,.,.,.,.,.
O=C(O)c1nn(Cc2csc(-c3ccccc3)n2)c(=O)c2ccccc12,?,.,.,.,11.6µM,.
O=c1[nH]/c(=C/c2ccc3c(c2)OCO3)c(=O)[nH]/c1=C\c1ccc2c(c1)OCO2,.,.,.,/,.,/
Fc1ccc(CN(Cc2ccccc2)C(c2cccs2)c2nnnn2C2CCCCC2)cc1 (stereo not drawn),?,.,.,.,16.4µM,.
Cc1ccc2c(c1)N(C(=O)CCC(=O)N1CCN(c3ccccc3)CC1)CCO2,?,.,.,/,?,.
COc1cc(OC)c(NC(=O)CN2CCCN(Cc3ccccc3C)S2(=O)=O)cc1Cl,?,.,.,.,.,/
CC(Sc1nncn1C)C(=O)Nc1nnc(-c2ccccc2)s1 (stereo not drawn),.,.,.,.,.,.
O=C(NC(=S)N1CCN(c2ccccn2)CC1)c1ccco1,.,.,.,.,.,.
CN1CCc2cc3c(cc2[C@@H]1[C@@H]1C(=O)Oc2c1ccc1c2OCO1)OCO3,.,/,/,.,.,/
O=C1NC[C@H](Cc2ccccc2)N(C[C@H]2CCCN2C[C@H](Cc2ccc(O)cc2)N2C[C@H](Cc3ccc(O)cc3)N(CC3CCCCCC3)C(=O)C2=O)C1=O,?,.,.,/,?,?
O=C(NNc1nc(=O)c2cccnc2s1)c1ccccc1O,0.0052µM,.,.,.,0.016µM,.
